Measured values published in PubChem BioAssay AID1159580 (chemical genetic matrix, 2015).
Hit rate of the full screen: of about 5,500 compounds, about 2,000 (36%) were called active. Another 18% or so got no clear call; they are omitted. Rule as the data show it: active = normalized growth mostly below about 0.91 (no sharp cut-off); inconclusive = no clear call, values can overlap the other calls; inactive = mostly above about 0.92. The list shows a part of the results.

Assay: chemical genetic growth profiling, strain panel (AID 1159580);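 also: tested at 20 µM; growth read once vehicle control cultures reached saturation at 30 °C; 1 = growth at the plate median or of vehicle wells; lower values mean less growth of the strain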
Conditions: growth OD

Measured: normalized growth

N#Cc1c(Cl)c(Cl)c(Cl)c(C#N)c1Cl
active: S. cerevisiae deletion strains, locus YKL160W, strain elf1, active compounds read low 0.0734 | S. cerevisiae deletion strains, locus YKR026C, strain gcn3, active compounds read low 0.0728 | S. cerevisiae deletion strains, locus YKR091W, strain srl3, active compounds read low 0.0738 | S. cerevisiae deletion strains, locus YLL001W, strain dnm1, active compounds read low 0.0739 | S. cerevisiae deletion strains, locus YLL026W, active compounds read low 0.068 | S. cerevisiae deletion strains, locus YLL041C, strain sdh2, active compounds read low 0.0683 | S. cerevisiae deletion strains, locus YLR027C, strain aat2, active compounds read low 0.072 | S. cerevisiae deletion strains, locus YLR113W, strain HOG1, active compounds read low 0.153 | S. cerevisiae deletion strains, locus YLR221C, strain rsa3, active compounds read low 0.0754 | S. cerevisiae deletion strains, locus YLR258W, strain gsy2, active compounds read low 0.0732 | S. cerevisiae deletion strains, locus YLR262C, strain YPT6 (second series), active compounds read low 0.0948 | S. cerevisiae deletion strains, locus YLR320W, strain mms22, active compounds read low 0.0991 | S. cerevisiae deletion strains, locus YLR342W, strain FKS1, active compounds read low 0.0799 | S. cerevisiae deletion strains, locus YLR357W, strain rsc2, active compounds read low 0.146 | S. cerevisiae deletion strains, locus YLR370C, strain arc18, active compounds read low 0.0758 | S. cerevisiae deletion strains, locus YLR384C, strain iki3, active compounds read low 0.0759 | S. cerevisiae deletion strains, locus YML120C, strain ndi1, active compounds read low 0.0696 | S. cerevisiae deletion strains, locus YMR058W, strain fet3, active compounds read low 0.074 | S. cerevisiae deletion strains, locus YMR125W, strain sto1, active compounds read low 0.0959 | S. cerevisiae deletion strains, locus YMR129W, active compounds read low 0.0707 | S. cerevisiae deletion strains, locus YMR205C, strain PFK2, active compounds read low 0.111 | S. cerevisiae deletion strains, locus YMR231W, strain pep5, active compounds read low 0.0788 | S. cerevisiae deletion strains, locus YNL071W, strain lat1, active compounds read low 0.0711 | S. cerevisiae deletion strains, locus YNL183C, strain NPR1, active compounds read low -0.00756 | S. cerevisiae deletion strains, locus YNL209W, strain ssb2, active compounds read low 0.0719 | S. cerevisiae deletion strains, locus YNL248C, strain rpa49, active compounds read low 0.0922 | S. cerevisiae deletion strains, locus YNL322C, strain KRE1 (second series), active compounds read low 0.0768 | S. cerevisiae deletion strains, locus YNR049C, strain mso1, active compounds read low 0.0681 | S. cerevisiae deletion strains, locus YOR001W, strain rrp6, active compounds read low 0.0917 | S. cerevisiae deletion strains, locus YOR070C, strain gyp1, active compounds read low 0.0717 | S. cerevisiae deletion strains, locus YOR080W, strain dia2, active compounds read low 0.0799 | S. cerevisiae deletion strains, locus YOR083W, strain WHI5, active compounds read low 0.0798 | S. cerevisiae deletion strains, locus YOR106W, strain vam3, active compounds read low 0.0853 | S. cerevisiae deletion strains, locus YOR231W, strain MKK1, active compounds read low 0.13 | S. cerevisiae deletion strains, locus YOR265W, strain rbl2, active compounds read low 0.0688 | S. cerevisiae deletion strains, locus YOR270C, strain vph1, active compounds read low 0.122 | S. cerevisiae deletion strains, locus YOR290C, strain snf2, active compounds read low 0.0764 | S. cerevisiae deletion strains, locus YPL051W, strain arl3, active compounds read low 0.0808 | S. cerevisiae deletion strains, locus YPL078C, strain atp4, active compounds read low 0.081 | S. cerevisiae deletion strains, locus YPL106C, strain sse1, active compounds read low 0.126 | S. cerevisiae deletion strains, locus YPL240C, strain hsp82, active compounds read low 0.0722 | S. cerevisiae deletion strains, locus YPL256C, strain CLN2, active compounds read low 0.186
inactive: S. cerevisiae deletion strains, locus YJR075W, strain HOC1, active compounds read low 0.999 | S. cerevisiae deletion strains, locus YKL009W, strain mrt4, active compounds read low 0.976 | S. cerevisiae deletion strains, locus YKL068W, active compounds read low 0.989 | S. cerevisiae deletion strains, locus YKL085W, strain MDH1 (second series), active compounds read low 0.989 | S. cerevisiae deletion strains, locus YKL085W, strain MDH1, active compounds read low 0.989 | S. cerevisiae deletion strains, locus YKL190W, strain CNB1, active compounds read low 1.01 | S. cerevisiae deletion strains, locus YKR001C, strain vps1, active compounds read low 0.983 | S. cerevisiae deletion strains, locus YLR039C, strain RIC1, active compounds read low 1 | S. cerevisiae deletion strains, locus YLR058C, strain SHM2, active compounds read low 0.994 | S. cerevisiae deletion strains, locus YLR102C, strain apc9, active compounds read low 0.981 | S. cerevisiae deletion strains, locus YLR262C, strain YPT6, active compounds read low 1.02 | S. cerevisiae deletion strains, locus YLR268W, strain sec22, active compounds read low 0.998 | S. cerevisiae deletion strains, locus YLR330W, strain CHS5, active compounds read low 0.996 | S. cerevisiae deletion strains, locus YLR342W, strain FKS1 (second series), active compounds read low 0.993 | S. cerevisiae deletion strains, locus YLR371W, strain rom2, active compounds read low 0.975 | S. cerevisiae deletion strains, locus YLR418C, strain cdc73, active compounds read low 0.995 | S. cerevisiae deletion strains, locus YML016C, strain PPZ1, active compounds read low 0.998 | S. cerevisiae deletion strains, locus YML032C, strain rad52, active compounds read low 0.968 | S. cerevisiae deletion strains, locus YML124C, strain tub3, active compounds read low 0.984 | S. cerevisiae deletion strains, locus YMR078C, strain ctf18, active compounds read low 0.969 | S. cerevisiae deletion strains, locus YMR223W, strain ubp8, active compounds read low 0.975 | S. cerevisiae deletion strains, locus YMR263W, strain SAP30, active compounds read low 1 | S. cerevisiae deletion strains, locus YMR307W, strain GAS1, active compounds read low 0.902 | S. cerevisiae deletion strains, locus YNL067W, strain RPL9B, active compounds read low 1 | S. cerevisiae deletion strains, locus YNL128W, strain TEP1, active compounds read low 0.997 | S. cerevisiae deletion strains, locus YNL153C, strain GIM3, active compounds read low 1.01 | S. cerevisiae deletion strains, locus YNL233W, strain BNI4, active compounds read low 1 | S. cerevisiae deletion strains, locus YNL250W, strain rad50, active compounds read low 0.98 | S. cerevisiae deletion strains, locus YNL271C, strain bni1, active compounds read low 0.974 | S. cerevisiae deletion strains, locus YNL298W, strain CLA4, active compounds read low 0.971 | S. cerevisiae deletion strains, locus YNL307C, strain MCK1, active compounds read low 0.981 | S. cerevisiae deletion strains, locus YNL322C, strain KRE1, active compounds read low 0.997 | S. cerevisiae deletion strains, locus YNR052C, strain pop2, active compounds read low 0.978 | S. cerevisiae deletion strains, locus YOL006C, strain TOP1, active compounds read low 1.01 | S. cerevisiae deletion strains, locus YOL012C, strain htz1 1.56 | S. cerevisiae deletion strains, locus YOL147C, strain pex11, active compounds read low 0.989 | S. cerevisiae deletion strains, locus YOR061W, strain CKA2, active compounds read low 1.01 | S. cerevisiae deletion strains, locus YOR069W, strain VPS5, active compounds read low 0.999 | S. cerevisiae deletion strains, locus YOR136W, strain idh2, active compounds read low 0.977 | S. cerevisiae deletion strains, locus YOR144C, strain elg1, active compounds read low 0.981 | S. cerevisiae deletion strains, locus YOR184W, strain ser1, active compounds read low 0.965 | S. cerevisiae deletion strains, locus YOR316C, strain cot1, active compounds read low 0.984 | S. cerevisiae deletion strains, locus YPL055C, strain LGE1, active compounds read low 1.01 | S. cerevisiae deletion strains, locus YPL241C, strain CIN2, active compounds read low 1 | S. cerevisiae deletion strains, locus YPR119W, strain clb2, active compounds read low 0.985 | S. cerevisiae deletion strains, locus YPR141C, strain kar3, active compounds read low 0.978 | S. cerevisiae deletion strains, locus YPR163C, strain tif3, active compounds read low 0.98 | S. cerevisiae deletion strains, locus YPR167C, strain met16, active compounds read low 0.989 | S. cerevisiae deletion strains, strain wtn01, active compounds read low 0.99 | S. cerevisiae strains, strain wild type, active compounds read low 0.997
